# Screens: PubChem, National Center for Advancing Translational Sciences (NCATS)
# TDP1 cell noCPT – qHTS for Inhibitors of human tyrosyl-DNA phosphodiesterase 1 (TDP1): qHTS in cells in absence of CPT; DT40 Tdp1-/- hTDP1 cells, no CPT, ATP luminescence, 48 h; 15% of 420,000 active; AID 686978, 2013; Potency, µM (series often up to 46.2 µM), inactives show at the highest dose activity change, negative = growth inhibition, hits mostly inhibitors; further: potency means the concentration at half of the fitted maximal effect; on the % scale 0 is the no-effect control and ±100 the full control effect; nearly all actives have a fitted effect of over 55% in size
#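 A cellular qHTS used chicken DT40 cells lacking endogenous Tdp1 but carrying stably transfected human TDP1. Compounds were applied without camptothecin, and cell growth kinetics were judged by ATP-dependent luminescence after ≥48 hr.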
# TDP1 inh – qHTS Assay for Inhibitors of Tyrosyl-DNA Phosphodiesterase (TDP1); Tyrosyl-DNA phosphodiesterase 1 (Homo sapiens), Q9NUW8; recombinant TDP1, AlphaScreen DNA substrate cleavage; Potency, µM (titrated, usually from 130 µM), for the others: at the highest dose activity change, negative = inhibition, actives largely listed as inhibitors; 0.28% of 350,000 active; further: potency means the concentration at half of the fitted maximal effect; on the % scale 0 is the no-effect control and ±100 the full control effect; nearly all actives have a fitted effect of over 40% in size
# Target sequence (Q9NUW8 whole entry, looked up): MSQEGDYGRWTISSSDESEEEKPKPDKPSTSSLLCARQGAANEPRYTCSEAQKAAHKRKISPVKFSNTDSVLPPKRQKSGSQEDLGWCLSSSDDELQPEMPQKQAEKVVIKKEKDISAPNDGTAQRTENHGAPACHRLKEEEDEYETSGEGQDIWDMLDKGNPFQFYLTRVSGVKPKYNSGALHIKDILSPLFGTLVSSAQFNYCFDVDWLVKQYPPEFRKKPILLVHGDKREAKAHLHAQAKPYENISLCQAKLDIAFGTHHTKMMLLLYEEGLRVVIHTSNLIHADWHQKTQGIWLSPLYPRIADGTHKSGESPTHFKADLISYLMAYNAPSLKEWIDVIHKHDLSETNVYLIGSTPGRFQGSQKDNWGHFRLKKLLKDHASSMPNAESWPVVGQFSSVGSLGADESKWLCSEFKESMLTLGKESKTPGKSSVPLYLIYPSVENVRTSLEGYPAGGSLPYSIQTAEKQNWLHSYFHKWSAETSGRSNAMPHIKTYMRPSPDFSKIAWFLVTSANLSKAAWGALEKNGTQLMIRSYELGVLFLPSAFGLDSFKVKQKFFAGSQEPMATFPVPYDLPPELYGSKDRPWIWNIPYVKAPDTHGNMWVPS
#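 Enzyme-compound mixtures sat 15 min at room temperature, followed by a 5 min reaction with 15 nM final substrate and 10 min with AlphaScreen beads. Recombinant human Tdp1 was used at 1 nM final.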
# HepG2 tox – qHTS for Inhibitors of TGF-b: Cytotox Counterscreen. 0.76% of 410,000 active. AID 588856, 2011. HepG2 CAGA-GFP viability, ATP luminescence, 18 h. Potency, µM (top dose mostly 46.1 µM), for inactives: at the top dose activity change, negative = cytotoxicity, most hits filed as cytotoxic; further: potency means the concentration at half of the fitted maximal effect
#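 CellTiter-Glo luminescence gave cytotoxicity after 18 hours at 37 degrees C. The cells were HepG2 CAGA-GFP in 1% FBS DMEM, stimulated with 500 pg/mL TGF-beta after compound addition. %Activity was normalised to no-cell wells (complete cell-killing) and DMSO (no toxicity), and curves were fitted and classified.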
# IL1B secr inh – qHTS for Inhibitors of Inflammasome Signaling: IL-1-beta AlphaLISA Primary Screen. THP-1 LPS/ATP IL-1B secretion, AlphaLISA, 16 h; stronger effect = lower value. activity change, % at 57.5 µM. 4.7% of 360,000 active; in the data active means activity change below about -50%; inconclusive means mostly about -30% to -49%; further: on the % scale 0 is the no-effect control and ±100 the full control effect
#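 Secreted IL-1B measured by AlphaLISA bead assay after 16 h compound exposure of THP-1 cells; compounds (final up to 57.5 uM) added 1 h before LPS (250 ng/mL) and ATP (1.25 mM) stimulation; lower signal means less secretion.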
# TGFb SMAD3 inh – qHTS for Inhibitors of TGF-b. Potency, µM (highest dose often 46.1 µM), inactives show at the top dose activity, negative = inhibition, hits mostly inhibitors. 1.2% of 410,000 active. HepG2 CAGA-GFP TGF-b/SMAD3 reporter, GFP fluorescence, 18 h; TGF-beta stimulated, 500 pg/mL final; further: potency means the concentration at half of the fitted maximal effect; on the % scale 0 is the no-effect control and ±100 the full control effect; nearly all actives have a fitted effect of over 65% in size
#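 TGF-beta reporter screen: HEPG2 CAGA-GFP, 1% FBS, 500 pg/mL TGF-beta final, 18 h; per-cell GFP summed per well; curves fitted and categorized by class.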
# TDP1 cell CPT – qHTS for Inhibitors of human tyrosyl-DNA phosphodiesterase 1 (TDP1): qHTS in cells in presence of CPT; 12% of 420,000 active; Potency, µM (titrated, usually from 46.2 µM), for inactives: at the highest dose activity change, negative = growth inhibition, usual class: inhibitors; chicken DT40 Tdp1-/-;hTDP1 cells + 20 nM CPT, ATP luminescence, 48 h; AID 686979, 2013; further: potency means the concentration at half of the fitted maximal effect; on the % scale 0 is the no-effect control and ±100 the full control effect; nearly all actives have a fitted effect of over 55% in size
#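 Chicken DT40 Tdp1-/- cells stably complemented with human TDP1 were seeded at 400 cells/well in medium containing 20 nM camptothecin, exposed to pin-transferred compounds, and grown at 37 °C for at least 48 hr. Viability was read as ATP luminescence.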
# Starred values were filed as active, the others as inactive; i = inactive; ? = inconclusive; / = no result shown; [ ] = remark or other dose. An excerpt weighted towards active compounds, which were near 18% of everything screened. Unless noted, the call rests on the fitted dose curve; in most records, active means well fitted curve in the direction sought with a large enough effect; inconclusive means small, poorly fitted or top-dose-only effect, or another doubt; inactive means no such curve, though single readings can be large; an effect the other way counts as inactive or inconclusive.
SMILES,TDP1 cell noCPT,TDP1 inh,HepG2 tox,IL1B secr inh,TGFb SMAD3 inh,TDP1 cell CPT
COc1ccc(N=C2C(=Nc3ccc(OC)cc3)N(c3ccc(OC)cc3)C(=S)N2c2ccccc2)cc1,18µM*,11%,-11%,-20,-19%,21µM*
CN(C)c1ccc(-c2nnn(CC(=O)N3c4ccccc4CCc4ccccc43)n2)cc1,16µM*,8%,4%,-2,-25%,?
Cn1c(O)c(C=NCCCCCC(=O)O)c(=O)n(C)c1=O,14%,/,3%,-12,6%,-18%
COc1ccc(-c2cccc(CCC(=O)N3CCN(c4cc(C)ccc4C)CC3)c2)cc1,?,0%[56.1 µM],-11%,4,?,?
O=C(O)C1CCN(C(=O)c2ccccc2Cl)CC1,-16%,-2%,-4%,25,-10%,-9%
COc1ccccc1CNC(=O)Nc1nc(C(N)Cc2ccc(Cl)cc2)cs1 (centres undefined),?,/,-97%,-13,?,?
Cc1ccccc1S(=O)(=O)NC(=O)C1(C)CCN1C(=O)Cc1ccccc1Cl (centres undefined),3%,/,-10%,19,0%,-7%
O=C(Nc1ccc(F)cc1)N1CCc2ccccc2C1,?,8%,-69%,-55*,0%,-28%
Cc1ccc(NC(=O)c2oc3ccccc3c2NC(=O)Cc2ccccc2)cc1,?,1%,-27%,/,1%,16µM*
O=C(CCC(=O)OCc1ccc(Br)cc1)Nc1ccccc1,?,-8%,6%,2,-5%,16µM*
Cc1ccccc1N/N=C1\CCCNC1=O,-8%,9%,-5%,-54*,19%,-21%
CC1(C(=O)NCC2CCOCC2)Cc2c(-c3cccc(C(F)(F)F)c3)ccnc2O1 (centres undefined),3.3µM*,/,-20%,72,?,5.2µM*
O=C(Nc1ccc(F)c(F)c1)c1ccc(=O)n(Cc2ccc(F)cc2)c1,?,5%,-2%,/,-20%,?
COc1cccc(N2CCN(C(=O)c3cc(C)oc3C)CC2)c1,13µM*,5%,12%,11,?,12µM*
c1ccc(-c2nnc3sc(-c4csc5c4CCCC5)nn23)cc1,?,3%,-24%,-17,?,21µM*
CCN(CC)c1ccc(NS(=O)(=O)c2ccc(-c3cnc(C4CC4)o3)cc2)c(C)c1,16µM*,9%,-22%,/,?,12µM*
Cc1c(N2C(=O)CSC2c2ccc(F)cc2)c(=O)n(-c2ccccc2)n1C (centres undefined),-6%,/,1%,-8,-7%,-19%
Cc1ccc2oc(=O)c3cc(C(=O)NCCCN4C(C)CCCC4C)sc3c2c1 (centres undefined),?,1%,-32%,-26,0%,?
OC[C@@H]1CN(Cc2cccs2)C[C@H](n2cnc3c(N4CCOCC4)ncnc32)O1,-19%,/,-30%,-3,-6%,-6%
C#CCSc1nc2ccccc2c(=O)n1CC=C,-28%,-4%,0%,/,5%,8%
Cc1ccc(C(=O)N/C(=C/c2ccc(-c3cccc([N+](=O)[O-])c3)o2)C(=O)NC(C)C)cc1,?,9%,0%,-13,-26%,?
CCc1ccc(S(=O)(=O)NCCc2csc(-c3ccccc3)n2)s1,23µM*,-9%,-43%,-26,?,?
Cc1ccc(-c2[nH]nc(N)c2N=Nc2cccc(Cl)c2C)cc1,13µM*,10%,-60%,-76*,?,?
CCCCN(CCCC)c1ncnc2c1cnn2-c1cccc(C)c1,?,-6%,-15%,/,-4%,?
COCCn1c(=O)c2c(nc3n2CC(C)CN3CCc2ccccc2)n(C)c1=O (centres undefined),?,8%,-9%,29,-5%,?
SMILES,TDP1 cell noCPT,TDP1 inh,HepG2 tox,IL1B secr inh,TGFb SMAD3 inh,TDP1 cell CPT
CCCN1CNc2c(c(=O)[nH]c(=S)n2CCC)C1,2%,1%,/,/,/,14%
COCCNC(=O)c1ccccc1NC(=O)Cc1ccccc1,-15%,-6%,-3%,3,-23%,18%
O=C(CSc1nc2cc3ccccc3cc2[nH]1)Nc1ccc(F)cc1,23µM*,3%,-67%,-4,?,?
CCCCCCn1c(=O)n2n(c1=O)[C@@H]1CN(S(=O)(=O)c3ccc(C)cc3)C[C@]1(O)[C@@H](OC(=O)Nc1cccs1)C2,26µM*,/,-98%,-52*,?,23µM*
CCCc1cc(=O)oc2cc(OCC(=O)NCCc3c[nH]c4ccccc34)ccc12,16µM*,/,-78%,-21,?,23µM*
O=C(NCCc1ccc(Cl)cc1)C1COc2ccccc2O1 (centres undefined),-28%,10%,6%,6,16%,-1%
Cc1nnnn1/C(=C\c1ccccc1)C(=O)OCC(=O)NC1CCCCC1,15µM*,-6%[0.505 µM],-85%,-103*,-18%,13µM*
O=C(O)CN1C(=O)/C(=C/c2ccccc2Br)Oc2ccccc21,2%,/,-4%,11,-9%,0%
Cc1ccccc1NC(=O)Cc1nc(COC(=O)c2ccc(NC(N)=O)cc2)cs1,?,1%,-2%,-24,-2%,?
Cc1cc(=O)oc2cc(OCc3ccc(S(=O)(=O)N4CCOCC4)cc3)ccc12,29µM*,0%,-17%,-20,-1%,?
CCN(CC)Cc1c(NC(=O)c2ccc(OC)cc2)sc2c1CCCC2,?,0%[12.3 µM],0%,/,-55%,18µM*
CC(=O)Nc1ccccc1Nc1nc(NCCO)nc(N2CCCC2)n1,/,/,-5%,/,2%,/
N/C(=N\N=C\c1ccnc2ccccc12)SC1CC(=O)N(c2ccc(Br)cc2)C1=O (centres undefined),15µM*,3%,-22%,0,0%,?
